# Inconclusive results are not listed. Activity calls are given as the source filed them. The call rests on the fitted dose curve; in most records, active means well fitted cell-killing curve with a large enough effect; inconclusive means small, poorly fitted or top-dose-only effect, or effect the other way; inactive means no such curve, though single readings can be large or run the other way.
# Tested on: HeLa
# Test: Confirmatory qHTS for gynecologic anti-cancer compounds from libraries of approved drugs and bioactive compounds; further: nearly all actives have a fitted effect of over 55% in size
# Conditions: gynecologic cancer cell panel viability, ATPlite luminescence, 48 h; series mostly up to 57.6 µM
# Procedure, shortened: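 Cells (1,000/well) were plated, left 16 h at 37 C/5% CO2, then given compound at 11 concentrations (1:3) from 57.5 uM to 0.977 nM for 48 h. ATPlite luminescence after 15 min at room temperature gave IC50 values.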
# Potency means the concentration at half of the fitted maximal effect.
row,Structure (SMILES),Potency
1,Cn1c(=O)c(-c2c(Cl)cccc2Cl)cc2cnc(Nc3cccc(C(=O)O)c3)nc21,2.43 µM (active)
2,CN1CCN(CCOc2cc(OC3CCOCC3)c3c(Nc4c(Cl)ccc5c4OCO5)ncnc3c2)CC1,inactive
3,O=C1Cc2cc(CCN3CCN(c4nsc5ccccc45)CC3)c(Cl)cc2N1,inactive
4,Nc1cccc(-c2cc3c(Oc4cccc(O)c4)ncnc3[nH]2)c1,9.68 µM (active)
5,CCCCc1oc2ccc(NS(C)(=O)=O)cc2c1C(=O)c1ccc(OCCCN(CCCC)CCCC)cc1,24.3 µM (active)
6,COc1cc(N2CCC(N)CC2)ccc1Nc1ncc(Cl)c(-c2c[nH]c3ccccc23)n1,0.544 µM (active)
7,CC[C@@]1(O)C(=O)OCc2c1cc1n(c2=O)Cc2c-1nc1ccccc1c2/C=N/OC(C)(C)C,7.69 µM (active)
8,CC(C)Oc1ccc(C(=O)NC(CNC(=O)CN(C)C)Cc2ccc(-c3cn4cccc(C(C)O)c4n3)cc2)cc1Cl (configuration not stated),0.153 µM (active)
9,C[C@@H](Oc1cc(-c2cnn(C3CCNCC3)c2)cnc1N)c1c(Cl)ccc(F)c1Cl,4.32 µM (active)
10,CS(=O)(=O)c1ccc(C(=O)Nc2ccc(Cl)c(-c3ccccn3)c2)c(Cl)c1,inactive
11,Cc1[nH]c2ccccc2c1CCNCc1ccc(/C=C/C(=O)NO)cc1,0.432 µM (active)
12,CC1=C(CO)C(=O)O[C@@H]([C@@H](C)[C@H]2CC[C@H]3[C@@H]4C[C@H]5O[C@]56[C@@H](O)C=CC(=O)[C@]6(C)[C@H]4CC[C@]23C)C1,2.11 µM (active)
13,NS(=O)(=O)c1ccc(Nc2nc(OCC3CCCCC3)c3[nH]cnc3n2)cc1,24.3 µM (active)
14,COc1cc2c(c(OC)c1OC)-c1ccc(OC)c(=O)cc1[C@@H](NC(C)=O)CC2,0.178 µM (active)
15,CC(Oc1ccc2[nH]nc(/C=C/c3cnn(CCO)c3)c2c1)c1c(Cl)cncc1Cl (configuration not stated),0.172 µM (active)
16,CC[C@]1(O)C[C@@H]2CN(CCc3c([nH]c4ccccc34)[C@@](C(=O)OC)(c3cc4c(cc3OC)N(C)[C@H]3[C@@](O)(C(=O)OC)[C@H](OC(C)=O)[C@]5(CC)C=CCN6CC[C@]43[C@@H]65)C2)C1,0.122 µM (active)
17,CCc1nc(C(N)=O)c(Nc2ccc(N3CCC(N4CCN(C)CC4)CC3)c(OC)c2)nc1NC1CCOCC1,3 µM (active)
18,CCN(CC)CCOc1ccc(/C(=C(\Cl)c2ccccc2)c2ccccc2)cc1,79.4 µM (active)
19,Cc1ccc(C(N)=O)cc1Nc1nccc(-c2cn(C(C)C)c3cnccc23)n1,7.69 µM (active)

row,Structure (SMILES),Potency
1,Cc1cc(Nc2cc(N3CCN(C)CC3)nc(/C=C/c3ccccc3)n2)n[nH]1,1.72 µM (active)
2,Nc1ccc(-c2ccc3ncc4ccc(=O)n(-c5cccc(C(F)(F)F)c5)c4c3c2)cn1,0.385 µM (active)
3,CN1CCCC(n2nc(Cc3ccc(Cl)cc3)c3ccccc3c2=O)CC1 (configuration not stated),inactive
4,Cc1cc(Nc2cc(N3CCN(C)CC3)nc(Sc3ccc(NC(=O)C4CC4)cc3)n2)n[nH]1,1.09 µM (active)
5,CCc1cccc(CC)c1NC(=O)N1Cc2[nH]nc(NC(=O)c3ccc(N4CCN(C)CC4)cc3)c2C1,1.53 µM (active)
6,CC(C)(C(=O)NCC(F)(F)C(F)(F)F)C(=O)NC1C(=O)Nc2ccccc2-c2ccccc21 (configuration not stated),6.11 µM (active)
7,CN1C2CCC1CC(OC(=O)[C@H](CO)c1ccccc1)C2 (some centres not stated),inactive
8,c1nc2nc(Nc3ccc(N4CCOCC4)cc3)nc(NC3CCCCC3)c2[nH]1,1.88 µM (active)
9,O=C1c2c(O)ccc(O)c2C(=O)c2c(NCCNCCO)ccc(NCCNCCO)c21,2.43 µM (active)
10,COc1ccc(OC)c(-c2nnc3ccc(-c4ccc(OC)c(O[C@@H]5CCOC5)c4)nn23)c1,5.44 µM (active)
11,Nc1nc(Cl)nc2c1ncn2C1OC(CO)C(O)C1F (configuration not stated),inactive
12,Cc1ccc(C(=O)N(CCCN)C(c2nc3cc(Cl)ccc3c(=O)n2Cc2ccccc2)C(C)C)cc1 (configuration not stated),0.0172 µM (active)
13,CCOc1cc2ncc(C#N)c(Nc3ccc(F)c(Cl)c3)c2cc1NC(=O)/C=C/CN(C)C,24.3 µM (active)
14,Cc1nc(N)sc1-c1ccnc(Nc2ccc(N3CCOCC3)cc2)n1,2.17 µM (active)
15,Cc1cc(CN2CCN(c3c(Br)cnc4nc(-c5ccc(N6CCN(C)CC6)cc5)[nH]c34)CC2)no1,3.06 µM (active)
16,CCS(=O)(=O)N1CCN(c2ccc(Nc3ncc(C(N)=O)c(NC4CC4)n3)cc2)CC1,4.85 µM (active)
17,C[C@]12CCC(=O)C=C1[C@@H]1C[C@@H]1[C@H]1[C@@H]3[C@@H]4C[C@@H]4[C@@]4(CCC(=O)O4)[C@@]3(C)CC[C@@H]12,4.85 µM (active)
18,COc1cc2c(NC3CCN(C(C)C)CC3)nc(C3CCCCC3)nc2cc1OCCCN1CCCC1,15.3 µM (active)
